Test results as given in PubChem BioAssay (NCI).
Where “and” joins values, the source holds several entries; their conditions need not be identical. Equal entries are not always repeated. The panel holds about 83,000 compounds, 20% with a hit somewhere; the sample as a whole holds those more often.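 The test compound was applied at a single concentration to cells in 96-well plates for 48 hours, and percent growth was recorded.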 Unmarked numbers belong to inactive results. Calls of active or inactive are those of the source.

Tested on: SK-MEL-5 melanoma
Test: NCI-60 one-dose screen, 48 h (100 = growth as untreated, 0 = no growth, -100 = all killed)
Conditions: 10 µM
Procedure: Growth inhibition of the SK-MEL-5 human tumor cell line is measured as a screen for anti-cancer activity. Cells are grown in 96 well plates and exposed to the test compound for 48 hours. Compounds are tested at a single concentration, which is 10^-5 M for most compounds. The reported endpoint is percent growth (GI% or GIPRCNT), where numbers from 0 - 100% represent growth inhibition, and numbers from -100% - 0 represent cell death. For example, a value of 40 represents 60% growth inhibition. A value of 0 means no net growth occurred over the course of the experiment. A value of -40 indicates 40% of cells at the beginning of the experiment died by the end of the experiment. A value of -100 means all cells are dead at the end of the experiment.
NCI-60 Human Tumor Cell Lines Screen was performed using the standard one-dose NCI protocol, which is described in more detail at https://dtp.cancer.gov/discovery_development/nci-60/default.htm.
Compounds with GIPRCNT values below 10 were considered active. Activity score was based on GIPRCNT using the following formula: […]
Score is 0 for GIPRCNT values of 100 or above, 50 for GIPRCNT values of 0, and 100 for GIPRCNT values of -100.

Compound	growth
O=C(O)CCCc1ccc(N(CCCl)CCCl)cc1	93% and 88.4%

Same assay, conditions: 10 µM unless noted

Compound	growth
CCCC(C)SP(=S)(SC(C)CCC)SC(C)CCC (stereo not given)	91.9%
COc1ccn(C)c(=O)c1C#N	98%
CC[C@H](C)[C@H](NC(=O)[C@H]1CCCCN1C)C(=O)N(C)[C@H](C[C@@H](OC(C)=O)c1nc(C(=O)N[C@@H](Cc2ccccc2)C[C@H](C)C(=O)O)cs1)C(C)C	-71.7% (active)
C=CC[PH+](c1ccccc1)c1ccccc1.C=CC[PH+](c1ccccc1)c1ccccc1.[Pt+2].[S-]c1nc2ccccc2[nH]1.[S-]c1nc2ccccc2[nH]1	-94.9% (active)
Cc1ccc(P(=O)(O)O)cc1	107%
CC(Oc1ccc(-c2ccccc2)cc1)C(=O)O (stereo not given)	97%
C[C@H](O)CCC(=O)c1ccoc1	99.9%
N#Cc1ccc(Cl)cc1	106%
O=S(=O)(c1ccc(O)cc1)c1ccccc1O	102%
CN(C)C(=S)SSC(=S)N(C)C	82%
O=[P+](O)c1cccnc1	102%
COc1cc2c(c(OC)c1OC)-c1ccc(O)cc1[C@@H](NC(C)=O)CC2	-24.2% (active) and -61.7% (active)
Cc1ccc(NC2=N[C@]34CC(=O)CC[C@]3(C)[C@H]3CC[C@]5(C)C(=O)CC[C@H]5[C@@H]3C[C@@H]4S2)c(C)c1	51.4%
CCCn1cc2c3c(cccc31)[C@H]1C[C@@H](C)CN(C)[C@@H]1C2	113%
OCCN=Cc1c[nH]c2ccccc12	103%
COc1c(O)cc2c(c1OC)-c1ccc(SC)c(=O)cc1C(NC(C)=O)CC2 (stereo not given)	-28.2% (active)
O=S(OO)c1cc(Cl)c(O)c(Cl)c1 (stereo not given)	104%
CCOC(=O)c1cncn1C(C)c1ccccc1 (stereo not given)	102%
O=C1CCCCC1CN1CCCCC1 (stereo not given)	104%

Compound	growth
[N-]=[N+]=CC(=O)CCC(=O)C=[N+]=[N-]	116%
NC1CN2CCC1CC2 (stereo not given)	110%
C/C(=C\c1ccn(-c2ccc(N)c(C(F)(F)F)c2)n1)[C@@H]1C[C@@H]2O[C@]2(C)CCC[C@H](C)[C@H](O)[C@@H](C)C(=O)C(C)(C)[C@@H](O)CC(=O)O1	21.5%
C[C@]12CC[C@H]3[C@@H](C[C@@H]4SC(Nc5ccccc5)=N[C@@]45C/C(=N/O)CC[C@]35C)[C@@H]1CCC2=O	84.5%
CC1(C)S[C@H]2CC[C@H]3OC(=O)[C@@H]1N23	111%
O=C1C=C(N2CC2)c2ccccc2C1=O	59.7%
O=[N+]([O-])c1cc(Br)c(O)c(Br)c1	98%
CCC(=O)C(CC(C)N1CCCCCC1)(c1ccccc1)c1ccccc1 (stereo not given)	98.2%
CCCCCCCCCCCCCCCC[N+](C)(C)C	-94.6% (active) and -73.7% (active)
S=P(SP(=S)(c1ccccc1)c1ccccc1)(c1ccccc1)c1ccccc1	99.9%
CC[C@H](C)[C@H](NC(=O)[C@H]1CCCCN1C)C(=O)N(C)[C@H](C[C@@H](OC(C)=O)c1nc(C(=O)NC23C4C5C2C2C3C4C52C(=O)OC)cs1)C(C)C (stereo not given in full)	-56.9% (active)
CC(=O)Nc1nc2c(s1)C1=CC[C@H]3[C@@H]4CC[C@H](OC(C)=O)[C@@]4(C)CC[C@@H]3[C@@]1(C)CC2	36.9%
CCCC[C@H]1C(=O)O[C@H](C)[C@H](NC(=O)c2cccc(NC=O)c2O)C(=O)O[C@@H](C)[C@@H]1OC(=O)CC(C)C	-5.18% (active)
C[C@@]12CCCc3coc(c31)C(=O)c1cc3c(cc12)C(=O)C1=C(NCCS1(=O)=O)C3=O	-98% (active)
CC[C@H](C)[C@H](NC(=O)[C@H]1CCCCN1C)C(=O)N(C)[C@H](C(=O)NC12CC(C(=O)N[C@@H](Cc3ccccc3)C[C@H](C)C(=O)OC)(C1)C2)C(C)C	101%
CC12CCC3C(CCC4CC(O)CCC43C)C1CCC2=O (stereo not given)	101%
NC(=O)c1c(Br)c(Br)c(Br)c(Br)c1C(=O)O (tested in a mixture with another compound)	95.2% and 101%
C[C@]12CC[C@H]3[C@@H](CC=C4c5nc(N)sc5CC[C@@]43C)[C@@H]1CC[C@@H]2O	98.5%
O=Cc1cn(Cc2ccccc2)c2ccccc12	85.5%

Same assay, conditions: 75 µM

Compound	growth [%]
O=C(O)CCCc1ccc(N(CCCl)CCCl)cc1	38.6
